# Data from PubChem BioAssay (NCATS).
# Inconclusive results are not listed. Where a call stands in place of a potency, no number is given. The source made the active and inactive calls. Calls come from the whole dose curve; as a rule, active = well fitted inhibition curve with a large enough effect; inconclusive = small, poorly fitted or top-dose-only effect; inactive = flat fitted curve, though single readings scatter.
# System: CRL-7250
# Test: qHTS assay to identify novel small-molecules to repurpose for Merkel cell carcinoma treatment (AID 1296009); note: nearly all actives have a fitted effect of over 60% in size
# Settings: MCC and control cell lines, CellTiter-Glo viability, 72 h; series mostly up to 92 µM
# How it was run: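 Cell viability measured by CellTiter-Glo following 72 hr compound treatment at 37 degree celsius, with NPC and MIPE libraries tested in 8- and 11-point concentration series.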
Structure (SMILES),Potency,outcome
COc1c2c(c(C)c3c1C(=O)OC3)O[C@@]1(C)C[C@@H](O)[C@]34O[C@](OC)(CC[C@]3(C)[C@H]1C2)OC4(C)C,inactive,
CC1C2=CC(=O)OC2(O)CC2C1C(O)CC1C(C)(CO)CCCC21C (centres undefined),inactive,
Cc1ccc(-c2ccc3c(ccc4sc5c(c43)NC[C@@H](C)NC5=O)n2)cn1,inactive,
CC(=O)OC1(C)CC(O)C2(O)C=COC(OC3OC(CO)C(O)C(O)C3O)C12 (centres undefined),inactive,
O=C(O[C@@H]1O[C@H](CO)[C@@H](O)[C@H](O)[C@H]1O)c1ccccc1,inactive,
COC(=O)c1ccccc1O[C@@H]1O[C@H](CO)[C@@H](O)[C@H](O)[C@H]1O[C@@H]1O[C@@H](C)[C@H](O)[C@@H](O)[C@H]1O,inactive,
CC(C)=CCCC1(C)Oc2cc3c(c4c2C2C(O4)C(C)(O)CCC21)CN(C(CCC(=O)O)C(=O)O)C3=O (centres undefined),inactive,
C[C@@H]1O[C@@H](O[C@H]2[C@@H]3C=CO[C@@H](O[C@@H]4O[C@H](CO)[C@@H](O)[C@H](O)[C@H]4O)[C@@H]3[C@@]3(CO)O[C@@H]23)[C@H](OC(=O)/C=C/c2ccc(O)c(O)c2)[C@H](O)[C@H]1O,inactive,
Cc1occc(=O)c1O[C@@H]1O[C@H](COC(=O)CC(C)(O)CC(=O)O)[C@@H](O)[C@H](O)[C@H]1O (some centres undefined),inactive,
CCCSc1nc(NC2CC2c2ccc(F)c(F)c2)c2nnn(C3CC(OCCO)C(O)C3O)c2n1 (centres undefined),inactive,
Cc1ccc(Sc2cncc3sc(C(N)=O)cc23)cc1,inactive,
O=c1ccn(C2OC(CO)C(O)C2O)c(=O)[nH]1 (centres undefined),inactive,
C=C1CCC2C(C)(C)CC(=O)CC2(C)C1CCC(C)CCOC(C)=O (centres undefined),inactive,
COc1cc2c(cc1O)C1(Cc3ccc4c(c3C1O)OCO4)[N+](C)([O-])CC2 (centres undefined),inactive,
CC1(C)CC(=O)N(CCCCN2CCN(c3ncccn3)CC2)C(=O)C1,inactive,
C=C1C(OC(C)=O)CCC2(C)CC3(O)OC(=O)C(C)=C3CC12 (centres undefined),inactive,
Cc1c(C)c(NCC(=O)N(C)C2CCN(Cc3ccc(C(N)=O)cc3)CC2)c(C)c(C)c1N,inactive,
CC/C=C\CCO[C@@H]1O[C@H](CO[C@@H]2OC[C@H](O)[C@H](O)[C@H]2O)[C@@H](O)[C@H](O)[C@H]1O,inactive,
COc1ccc2cc(C(C)C(=O)Oc3ccc(C(N)=S)cc3)ccc2c1 (centres undefined),inactive,
C=C1CC[C@@]2(OC1)O[C@H]1CC3C4CC=C5C[C@@H](O[C@@H]6O[C@@H](C)[C@H](O)[C@@H](O)[C@H]6O)C[C@@H](O[C@@H]6O[C@H](C)[C@H](O)[C@H](O)[C@H]6O[C@@H]6O[C@@H](C)[C@H](O)[C@@H](O)[C@H]6O)[C@]5(C)C4CC[C@]3(C)[C@H]1[C@@H]2C (some centres undefined),,inactive [at 9.27 µM]

Structure (SMILES),Potency,outcome
C1=Cc2ccccc2C(=C2CCN(CCCCc3nn[nH]n3)CC2)c2ccccc21,inactive,
CC(C)C[C@H](CC(=O)NO)C(=O)N[C@H](C(=O)N[C@@H](C)C(=O)NCCN)C(C)(C)C,,inactive [at 9.27 µM]
CCC(C)/C=C(C)/C=C/C1=CC2=C(Cl)C(=O)C(C)(OC(C)=O)C(=O)C2(O)C(OC)O1 (centres undefined),inactive,
COC1C=C([C@@H]2CC=C3[C@@]4(C)C(CC[C@]32C)[C@@]2(C)C=CC(=O)C(C)(C)C2C[C@H]4OC(C)=O)C(=O)O1 (some centres undefined),inactive,
C[C@H]1CC[C@@]2(OC1)O[C@H]1CC3C4CC[C@H]5C[C@@H](O)CC[C@]5(C)C4=CC(=O)[C@]3(C)[C@H]1[C@@H]2C (some centres undefined),inactive,
OC[C@H]1O[C@@H](OCCc2ccccc2)[C@H](O[C@@H]2OC[C@@H](O)[C@H](O)[C@H]2O)[C@@H](O)[C@@H]1O,inactive,
COc1ccc(S(=O)(=O)Nc2c(C)cc(C)cc2C)cc1,inactive,
N[C@@H](CCNCc1ccc(Cl)cc1)C(=O)N1CCCCC1,inactive,
C=C1CCC2C(C)(C(=O)OC)CCCC2(C)C1CCC(C)CC(=O)O (centres undefined),inactive,
CC(C)(C)NCCCNC(=O)c1cccc(Br)c1,inactive,
CC(=O)O[C@@H]1[C@@H](OC(=O)/C=C/c2ccccc2)[C@@H](OC(C)=O)[C@H](O[C@H]2[C@@H]3C=CO[C@@H](O[C@@H]4O[C@H](CO)[C@@H](O)[C@H](O)[C@H]4O)[C@@H]3[C@@]3(CO)O[C@@H]23)O[C@H]1C,inactive,
CO[C@H]1c2cc(C(C)C)c(O)c(O)c2[C@@]23CCCC(C)(C)C2[C@@H]1OC3=O (some centres undefined),inactive,
NC1(c2ccc(NC(=O)c3ccnc(-c4cc(C(=O)O)ccn4)c3)cc2)CC1,inactive,
NC(=O)c1cccc2[nH]c(-c3ccc(C4CCCN4)cc3F)nc12 (centres undefined),inactive,
CC1(C)CCC2(C(=O)OC3OC(COC4OC(CO)C(O)C(O)C4O)C(O)C(O)C3O)CCC3(C)C(=CCC4C5(C)CCC(O)C(C)(C(=O)O)C5CCC43C)C2C1O (centres undefined),,inactive [at 9.27 µM]
Oc1ccc([C@H]2COc3cc(O)ccc3C2)cc1,inactive,
CC1=C(CO)CC(C(C)C2CCC3C4CC=C5CC(OC6OC(COC7OC(CO)C(O)C(O)C7O)C(O)C(O)C6O)CC(O)C5(C)C4CCC23C)OC1=O (centres undefined),inactive,
CC(C)=C[C@@H]1[C@H](CO[C@@H]2O[C@H](CO)[C@@H](O)[C@H](O)[C@H]2O)C1(C)C,inactive,
C/C=C1/[C@H](O[C@@H]2O[C@H](CO)[C@@H](O)[C@H](O)[C@H]2O)OC=C(C(=O)OC)[C@H]1CC(=O)O[C@@H]1O[C@H](CO)[C@@H](O)[C@H](O)[C@H]1O,inactive,
